# From PubChem BioAssay (NCATS)
# Where “and” joins values, the source holds several entries; their conditions need not be identical. Equal entries are not always repeated. Values without a mark were called inactive. Records with an inconclusive call do not appear. Entries that show only a call come without a potency. Calls of active or inactive are those of the source. Unless noted, calls come from the whole dose curve; as a rule, active = well fitted curve in the direction sought with a large enough effect; inconclusive = small, poorly fitted or top-dose-only effect, or another doubt; inactive = no such curve, though single readings can be large; an effect the other way counts as inactive or inconclusive.
# Tests used:
# [1] = target: phosphoglycerate mutase (Leishmania major) (UniProt Q4Q090); assay: qHTS Validation Assay to Find Inhibitors of Phosphoglycerate Mutase (AID 504548); details: biochemical enzyme activity; Potency: inhibition qHTS; series mostly up to 57.5 µM
# Outline: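 Luminescent end-point read-out via Kinase-GloPlus after a 10-minute development. Reaction: 1.25nM Leishmania major PGAM with substrate and compound, 45 minutes at room temperature in TEA buffer (pH 7.6) with MgCl2 and Tween-20.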
# [2] = target: Ubiquitin carboxyl-terminal hydrolase 1 (Homo sapiens) (UniProt O94782); assay: Inhibitors of USP1/UAF1: Pilot qHTS (AID 504865); details: purified USP1/UAF1, Ub-rhodamine cleavage fluorescence; series mostly up to 114 µM; note: nearly all actives have a fitted effect of over 35% in size; note: potency is the fitted concentration of half-maximal effect
# Outline: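 USP1/UAF1 complex (1nM) preincubated with compound 15 min at room temperature, then Ub-Rho substrate (150nM final) added. Fluorescence read kinetically at 480/540 nm, 6 reads every 60 seconds. Buffer: 50mM HEPES pH 7.8, 0.5mM EDTA, 0.1 mg/ml BSA, 1mM TCEP, 0.01% Tween-20.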
# [3] = qHTS for Inhibitors of ATXN expression: Validation (AID 588378); details: cell-based ATXN2 expression reporter assay, luminescence; series mostly up to 57.1 µM; note: nearly all actives have a fitted effect of over 75% in size; note: potency is the fitted concentration of half-maximal effect
# Outline: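 Luminescence from an ATXN2-FFLuc reporter in HEK293 cells served as read-out after 24 h compound treatment at 37 degrees C; CellTiter-Fluor fluorescence was recorded first to assess viability.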
# [4] = target: DNA dC->dU-editing enzyme APOBEC-3G (Homo sapiens) (UniProt Q9HC16); assay: qHTS for inhibitors of Vif-A3G interactions: Validation (AID 588379); details: Vif-A3G protein interaction assay; series mostly up to 46.1 µM; note: potency is the fitted concentration of half-maximal effect
# Outline: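 HeLa cells stably expressing Vif and A3G-eYFP, 700 cells/well, incubated overnight at 37 deg C, then exposed to compound overnight at 37 deg C. Inhibition of Vif-mediated degradation read as increased yellow fluorescence (Ex 488/Em 500-530) by laser-scanning cytometry.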
# [5] = qHTS for Inhibitors of ATXN expression: Validation of Cytotoxic Assay (AID 588349); details: cytotoxicity counter-screen for ATXN expression inhibitors, cell viability; series mostly up to 57.1 µM
# Outline: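 Read-out: ATP-based luminescence (CellTiter Glo) reflecting viability of HEK293 cells after 72 hr incubation at 37 degrees C with a concentration series of each compound.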
# [6] = target: Estrogen receptor (Homo sapiens) (UniProt P03372); assay: qHTS assay for small molecule antagonists of estrogen receptor alpha signaling (AID 588513; active = well fitted curve in the direction sought with a large enough effect in the signal ratio, with a control signal flat, not every such curve was filed as active; the % refers to the signal ratio); details: ER-alpha-UAS-bla HEK293, beta-lactamase ratio, antagonist mode; series mostly up to 76.9 µM
# Outline: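 ER-alpha-UAS-bla GripTite HEK 293 cells in medium with 2% charcoal/dextran-treated FBS were preincubated 4 h at 37 C, dosed with compound (1:2 titration), stimulated with 0.5nM 17-beta-estradiol for 18 h, then read by CCF4 beta-lactamase fluorescence.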
# [7] = target: Bile acid receptor (Homo sapiens) (UniProt Q96RI1); assay: qHTS assay for small molecule antagonists of farnesoid X receptor signaling (AID 588526; calls by dose curve); details: HEK293T FXR-UAS-bla, beta-lactamase ratio, antagonist mode; series mostly up to 76.7 µM
# Outline: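 Beta-lactamase reporter antagonist mode: HEK293T FXR-UAS-bla cells, titrated compound, CDCA stimulation, 16 h 37 C, CCF4 dye 2 h RT. Data normalized to CDCA 50 uM and DMSO; Hill-fit IC50.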
# [8] = target: Glucocorticoid receptor (Homo sapiens) (UniProt P04150); assay: qHTS assay for small molecule agonists of glucocorticoid receptor signaling (AID 588532; active = well fitted curve in the direction sought with a large enough effect in the signal ratio, with a control signal flat; the % refers to the signal ratio); details: HeLa MMTV-bla, beta-lactamase ratio, agonist, 18 h; hits give high values; percent of dexamethasone control, DMSO zero
# Outline: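 Agonist-mode qHTS: GRE-driven beta-lactamase in HeLa cells exposed 18 h to titrated compounds (up to 92 uM), then CCF4 ratio read after 2 h at RT; Hill-fitted EC50, efficacy relative to 0.1 uM dexamethasone.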
# Chain of Ubiquitin carboxyl-terminal hydrolase 1 (Homo sapiens) (O94782 whole entry, looked up): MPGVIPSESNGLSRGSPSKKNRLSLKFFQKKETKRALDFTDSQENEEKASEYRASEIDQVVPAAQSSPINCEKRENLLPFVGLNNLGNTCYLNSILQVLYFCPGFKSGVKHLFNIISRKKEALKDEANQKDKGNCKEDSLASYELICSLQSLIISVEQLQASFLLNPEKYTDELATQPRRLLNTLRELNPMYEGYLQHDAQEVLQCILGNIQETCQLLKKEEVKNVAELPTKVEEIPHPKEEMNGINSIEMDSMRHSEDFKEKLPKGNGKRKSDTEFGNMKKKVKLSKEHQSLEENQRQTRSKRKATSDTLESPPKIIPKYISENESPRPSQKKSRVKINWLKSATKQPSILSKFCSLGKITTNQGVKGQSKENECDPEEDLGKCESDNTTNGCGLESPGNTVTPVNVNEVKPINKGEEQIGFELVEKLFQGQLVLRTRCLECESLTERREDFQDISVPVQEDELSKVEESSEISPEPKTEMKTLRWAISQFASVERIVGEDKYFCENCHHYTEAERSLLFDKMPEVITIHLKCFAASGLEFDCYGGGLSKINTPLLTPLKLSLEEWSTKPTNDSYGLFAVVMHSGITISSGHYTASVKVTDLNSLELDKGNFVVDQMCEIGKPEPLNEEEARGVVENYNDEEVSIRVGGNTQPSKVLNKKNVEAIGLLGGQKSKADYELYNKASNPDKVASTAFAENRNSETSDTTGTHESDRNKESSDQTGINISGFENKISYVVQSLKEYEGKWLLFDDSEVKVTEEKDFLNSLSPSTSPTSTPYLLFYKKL
# Chain of DNA dC->dU-editing enzyme APOBEC-3G (Homo sapiens) (Q9HC16 whole entry, looked up): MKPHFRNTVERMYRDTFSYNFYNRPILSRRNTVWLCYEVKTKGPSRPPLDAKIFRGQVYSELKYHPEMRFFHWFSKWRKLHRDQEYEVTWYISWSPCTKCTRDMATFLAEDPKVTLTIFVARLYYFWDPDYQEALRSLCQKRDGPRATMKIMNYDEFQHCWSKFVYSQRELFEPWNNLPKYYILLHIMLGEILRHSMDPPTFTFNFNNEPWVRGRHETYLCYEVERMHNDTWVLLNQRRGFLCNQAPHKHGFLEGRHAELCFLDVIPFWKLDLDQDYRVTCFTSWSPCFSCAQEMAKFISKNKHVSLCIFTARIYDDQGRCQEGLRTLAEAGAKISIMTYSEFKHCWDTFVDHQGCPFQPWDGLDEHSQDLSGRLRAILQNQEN
# Chain of phosphoglycerate mutase (Leishmania major) (Q4Q090 1-553): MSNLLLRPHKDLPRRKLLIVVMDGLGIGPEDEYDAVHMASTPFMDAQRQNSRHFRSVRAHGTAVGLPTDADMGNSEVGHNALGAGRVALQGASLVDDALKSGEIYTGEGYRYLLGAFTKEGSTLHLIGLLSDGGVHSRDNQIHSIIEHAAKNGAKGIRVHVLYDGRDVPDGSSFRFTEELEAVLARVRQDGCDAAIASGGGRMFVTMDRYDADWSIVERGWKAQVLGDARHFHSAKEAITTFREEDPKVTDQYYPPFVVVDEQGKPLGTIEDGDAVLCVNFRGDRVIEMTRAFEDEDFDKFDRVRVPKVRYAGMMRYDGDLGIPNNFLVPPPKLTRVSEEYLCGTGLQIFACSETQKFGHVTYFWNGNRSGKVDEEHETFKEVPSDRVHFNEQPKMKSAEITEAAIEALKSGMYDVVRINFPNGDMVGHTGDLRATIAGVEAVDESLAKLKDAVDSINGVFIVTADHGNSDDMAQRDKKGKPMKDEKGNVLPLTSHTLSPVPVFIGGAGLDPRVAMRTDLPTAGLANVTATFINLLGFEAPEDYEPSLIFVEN
# Chain of Estrogen receptor (Homo sapiens) (P03372 whole entry, looked up): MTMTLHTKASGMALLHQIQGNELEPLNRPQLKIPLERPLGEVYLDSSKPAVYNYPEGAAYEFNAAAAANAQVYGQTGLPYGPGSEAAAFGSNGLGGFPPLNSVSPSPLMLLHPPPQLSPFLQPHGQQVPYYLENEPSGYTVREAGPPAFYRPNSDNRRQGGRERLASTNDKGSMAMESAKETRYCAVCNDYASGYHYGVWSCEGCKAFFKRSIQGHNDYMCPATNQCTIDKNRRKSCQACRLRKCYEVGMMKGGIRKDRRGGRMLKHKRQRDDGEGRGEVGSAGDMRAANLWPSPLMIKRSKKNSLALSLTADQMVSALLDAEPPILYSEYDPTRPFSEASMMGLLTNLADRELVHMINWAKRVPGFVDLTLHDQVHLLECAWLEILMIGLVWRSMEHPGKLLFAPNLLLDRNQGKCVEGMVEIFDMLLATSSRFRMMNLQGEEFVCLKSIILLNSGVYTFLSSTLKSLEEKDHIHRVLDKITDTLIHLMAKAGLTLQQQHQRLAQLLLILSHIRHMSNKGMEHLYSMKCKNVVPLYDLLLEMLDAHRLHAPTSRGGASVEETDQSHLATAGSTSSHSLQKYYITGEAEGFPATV
# Chain of Glucocorticoid receptor (Homo sapiens) (P04150 whole entry, looked up): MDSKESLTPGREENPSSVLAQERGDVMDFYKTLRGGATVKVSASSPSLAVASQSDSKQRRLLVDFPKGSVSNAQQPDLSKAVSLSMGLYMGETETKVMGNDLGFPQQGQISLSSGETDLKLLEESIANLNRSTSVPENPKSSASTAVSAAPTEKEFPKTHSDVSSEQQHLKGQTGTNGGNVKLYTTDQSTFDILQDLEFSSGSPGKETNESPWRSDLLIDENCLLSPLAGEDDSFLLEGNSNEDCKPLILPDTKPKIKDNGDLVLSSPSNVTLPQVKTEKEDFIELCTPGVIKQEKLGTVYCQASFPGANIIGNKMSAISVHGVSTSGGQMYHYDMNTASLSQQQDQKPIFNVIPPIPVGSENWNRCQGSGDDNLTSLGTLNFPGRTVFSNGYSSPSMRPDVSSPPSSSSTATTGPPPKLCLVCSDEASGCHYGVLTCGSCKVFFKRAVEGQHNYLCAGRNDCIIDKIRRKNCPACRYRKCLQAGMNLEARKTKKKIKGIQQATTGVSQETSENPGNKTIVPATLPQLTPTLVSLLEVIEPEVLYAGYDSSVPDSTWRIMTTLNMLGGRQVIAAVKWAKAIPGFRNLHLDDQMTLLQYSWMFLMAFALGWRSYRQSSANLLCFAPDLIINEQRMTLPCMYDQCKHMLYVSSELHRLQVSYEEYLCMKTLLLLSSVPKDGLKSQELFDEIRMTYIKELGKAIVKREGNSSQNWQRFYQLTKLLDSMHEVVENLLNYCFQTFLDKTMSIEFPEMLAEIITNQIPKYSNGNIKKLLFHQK
# Chain of Bile acid receptor (Homo sapiens) (Q96RI1 whole entry, looked up): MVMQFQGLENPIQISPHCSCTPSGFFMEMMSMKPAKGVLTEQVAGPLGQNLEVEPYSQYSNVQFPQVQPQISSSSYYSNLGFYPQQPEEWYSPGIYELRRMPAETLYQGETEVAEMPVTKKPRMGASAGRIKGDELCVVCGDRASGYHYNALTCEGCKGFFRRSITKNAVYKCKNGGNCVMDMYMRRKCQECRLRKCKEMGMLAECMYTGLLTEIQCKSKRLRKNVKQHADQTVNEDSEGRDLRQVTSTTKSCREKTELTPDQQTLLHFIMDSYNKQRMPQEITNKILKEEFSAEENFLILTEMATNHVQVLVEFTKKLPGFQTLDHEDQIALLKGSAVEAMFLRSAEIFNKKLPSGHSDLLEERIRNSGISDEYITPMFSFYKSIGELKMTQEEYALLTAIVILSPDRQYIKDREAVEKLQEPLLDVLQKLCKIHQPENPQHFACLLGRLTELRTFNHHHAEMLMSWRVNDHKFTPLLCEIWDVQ
smiles,measurement,setting,value
CSc1ccccc1N1CCN(CCCCCC(=O)NC2CCCc3ccccc32)CC1 (stereo not given),Potency,[1],inactive
same,Potency,[2],inactive
same,Potency,[3],22.4 µM (active)
CC12C(=O)OC(=O)C1(C)C1CCC2O1 (stereo not given),Potency,[1],inactive
same,Potency,[2],inactive
same,Potency,[4],inactive
Cc1cc(NC(=O)Nc2ccc3c(ccn3C)c2)sn1,Potency,[1],inactive
same,Potency,[2],inactive
same,Potency,[3],inactive
same,Potency,[4],inactive
N[C@@H](CC(=O)O)C(=O)O,Potency,[1],inactive
same,Potency,[2],inactive
same,Potency,[5],inactive
same,Potency,[3],inactive
same,Potency,[4],inactive
Cc1ccc(S(=O)(=O)/C=C/C#N)cc1,Potency,[1],inactive
same,Potency,[2],inactive
same,Potency,[3],10 µM (active)
C[N+]1(C)CCC(OC(=O)C(c2ccccc2)c2ccccc2)CC1,Potency,[1],inactive
same,Potency,[2],inactive
same,Potency,[5],inactive
same,Potency,[3],inactive
same,Potency,[4],inactive
Cc1cc2c(cc1Cl)N(C(=O)Nc1ccc(Oc3cccnc3C)nc1)CC2,Potency,[1],inactive
same,Potency,[2],44.7 µM (active)
same,Potency,[3],17.8 µM (active)
O=C(Nc1cccc(C(=O)Nc2ccc(S(=O)(=O)O)c3cc(S(=O)(=O)O)cc(S(=O)(=O)O)c23)c1)Nc1cccc(C(=O)Nc2ccc(S(=O)(=O)O)c3cc(S(=O)(=O)O)cc(S(=O)(=O)O)c23)c1,Potency,[1],inactive
same,Potency,[2],28.2 µM (active) and 12.6 µM (active)
same,Potency,[5],inactive
same,Potency,[3],inactive
same,Potency,[4],inactive
CCCn1c(=O)c2[nH]c(-c3ccc(OCC(=O)NCCN)cc3)nc2n(CCC)c1=O,Potency,[1],inactive
same,Potency,[2],inactive
same,Potency,[3],inactive
O=C1C(SCCO)=C(SCCO)C(=O)c2ccccc21,Potency,[1],inactive
same,Potency,[2],15.8 µM (active)
same,Potency,[3],4.47 µM (active)
same,Potency,[4],4.73 µM (active)
Oc1cc(O)cc(/C=C/c2ccc(O)c(O)c2)c1,Potency,[1],inactive
same,Potency,[2],inactive
same,Potency,[3],inactive
CNCC[C@H](Oc1ccc(C(F)(F)F)cc1)c1ccccc1,Potency,[1],inactive
same,Potency,[2],inactive
same,Potency,[4],inactive
O=C(O)c1cc(=O)c2ccccc2[nH]1,Potency,[1],inactive
same,Potency,[2],inactive
same,Potency,[5],inactive
same,Potency,[3],inactive
same,Potency,[4],inactive
O=c1[nH]c2cc([N+](=O)[O-])c([N+](=O)[O-])cc2[nH]c1=O,Potency,[1],inactive
same,Potency,[2],inactive
same,Potency,[5],inactive
same,Potency,[3],inactive
same,Potency,[4],inactive
C[C@@H](NC(=O)/C(C#N)=C/c1ccc(O)c(O)c1)c1ccccc1,Potency,[1],inactive
same,Potency,[2],inactive
same,Potency,[3],inactive
same,Potency,[4],inactive
O=C(O)[C@@H]1C[C@H](C(=O)O)N1,Potency,[1],inactive
same,Potency,[2],inactive
same,Potency,[5],inactive
same,Potency,[3],inactive
NC(N)=NC(=O)c1nc(Cl)c(N2CCCCCC2)nc1N,Potency,[1],inactive
same,Potency,[2],inactive
same,Potency,[3],inactive
COc1ccccc1CNCCCCCCNCCCCCCCCNCCCCCCNCc1ccccc1OC,Potency,[1],inactive
same,Potency,[2],inactive
same,Potency,[3],inactive
O=C(Nc1ccccc1)c1cc([N+](=O)[O-])ccc1Cl,Potency,[1],inactive
same,Potency,[2],inactive
same,Potency,[5],inactive
same,Potency,[3],inactive
same,Potency,[4],inactive
same,outcome,[6],inactive
same,outcome,[7],inactive
same,activation,[8],-2.03%
CC(C)NC[C@H](O)COc1cccc2[nH]ccc12,Potency,[1],inactive
same,Potency,[2],inactive
same,Potency,[5],inactive
same,Potency,[3],inactive
same,Potency,[4],inactive
CC(C)(C=O)Cc1cc(C(C)(C)C)c(O)c(C(C)(C)C)c1,Potency,[1],inactive
same,Potency,[2],inactive
same,Potency,[4],inactive
COc1cc2c(CCNC(C)=O)c[nH]c2cc1Cl,Potency,[1],inactive
same,Potency,[2],inactive
same,Potency,[5],inactive
same,Potency,[3],inactive
same,Potency,[4],inactive
O=C(O)c1cc(=O)c2c(Cl)cc(Cl)cc2[nH]1,Potency,[1],inactive
same,Potency,[2],inactive
same,Potency,[5],inactive
same,Potency,[3],inactive
same,Potency,[4],inactive
Cn1cc(C2=C(c3ccc(Cl)cc3Cl)C(=O)NC2=O)c2ccccc21,Potency,[1],inactive
same,Potency,[2],23.8 µM (active)
same,Potency,[5],inactive
same,Potency,[3],inactive
same,Potency,[4],2.99 µM (active)
NCCCCCCCCCCN,Potency,[1],inactive
same,Potency,[2],inactive
same,Potency,[3],inactive
O=C(/C=C/c1ccc(O)c(O)c1)OCCc1ccccc1,Potency,[1],inactive
same,Potency,[3],inactive
COc1cc(SC)ccc1C(=O)N1CCC(Cc2ccccc2)CC1,Potency,[1],inactive
same,Potency,[5],inactive
CN1C2CC(OC(=O)[C@H](CO)c3ccccc3)CC1C1OC12 (stereo not given in full),Potency,[1],inactive
same,Potency,[5],inactive
same,Potency,[3],inactive
O=C(/C=C/c1ccccc1)NCCO,Potency,[2],inactive
